In all, about 33,000 sequences were measured (“E-score (-0.5 to 0.5)”: median about -0.054, highest 2% from about 0.35 on). This excerpt belongs to a sample that is enriched for the highest values.
Target: T1, Stb5 (UniProt P38699)
T1 sequence: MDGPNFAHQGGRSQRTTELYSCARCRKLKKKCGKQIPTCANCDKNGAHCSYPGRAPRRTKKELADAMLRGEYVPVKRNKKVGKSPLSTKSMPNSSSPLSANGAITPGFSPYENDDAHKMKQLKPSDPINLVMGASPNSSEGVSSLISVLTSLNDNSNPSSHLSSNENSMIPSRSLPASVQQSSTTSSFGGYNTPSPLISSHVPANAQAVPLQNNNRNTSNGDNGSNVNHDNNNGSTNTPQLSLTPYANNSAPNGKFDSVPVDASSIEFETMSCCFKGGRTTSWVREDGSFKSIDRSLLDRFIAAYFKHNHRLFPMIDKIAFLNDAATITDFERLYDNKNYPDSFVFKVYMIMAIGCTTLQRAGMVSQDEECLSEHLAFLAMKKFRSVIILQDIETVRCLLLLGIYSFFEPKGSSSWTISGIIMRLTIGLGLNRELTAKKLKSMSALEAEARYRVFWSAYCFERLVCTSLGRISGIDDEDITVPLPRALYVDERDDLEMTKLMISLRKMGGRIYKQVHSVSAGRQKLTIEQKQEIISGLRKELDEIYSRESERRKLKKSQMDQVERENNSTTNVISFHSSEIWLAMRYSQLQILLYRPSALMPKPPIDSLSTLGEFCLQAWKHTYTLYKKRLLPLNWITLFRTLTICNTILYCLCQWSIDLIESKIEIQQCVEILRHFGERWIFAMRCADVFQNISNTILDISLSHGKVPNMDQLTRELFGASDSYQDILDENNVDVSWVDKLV
Assay: PBM E-score (8-mer binding enrichment) (E-score (-0.5 to 0.5)); higher = stronger / more preferred TF binding
Conditions: protein concentration: 200 nM; construct: GST-full length
Outline: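 Detection of bound protein used fluorescent anti-GST, with scans normalised by masliner. The proteins were GST-tagged yeast transcription factors applied at about 100-200 nM to universal all-10-mer Agilent arrays made double-stranded by primer extension. Each ungapped eight-base word, pooled with its reverse complement, was scored with an E-score from the Universal PBM Analysis Suite.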

Row | Sequence | PBM E-score
1 | AATCTCCG | 0.423
2 | TCAAGTAA | -0.0626
3 | CACCGCGA | 0.37
4 | CGGAATTA | 0.417
5 | TCGCTCCA | -0.126
6 | AAAAAGAT | -0.291
7 | GCCTCGCA | -0.0909
8 | AAACCGGC | 0.268
9 | CGAGTTTA | 0.179
10 | AGCACCGG | 0.421
11 | CCGGTGTA | 0.366
12 | CGGTCGTA | 0.381
13 | GGAGTTTA | 0.362
14 | CCTGAAGG | -0.14
15 | AGAGATAT | -0.194
16 | TCGGAAGA | 0.142
17 | GACCGCCA | 0.317
18 | GAAGCCGC | 0.202
19 | GCTCGGCA | 0.122
20 | CCTCCGCC | 0.223
21 | CTGGTGTC | -0.178
22 | TAACTCTA | -0.0643
23 | CGTTTGGC | 0.0428
24 | ACCGTCTC | 0.0885
25 | AATCGGTA | 0.262
26 | CTCCTCTC | -0.308

Row | Sequence | PBM E-score
27 | AAATGGAT | -0.168
28 | AGGTCCGC | 0.425
29 | CCTATAAG | -0.0382
30 | ACGTCCGC | 0.367
31 | CGCGGGAA | 0.272
32 | ACGGGGAT | 0.415
33 | CTATAATC | 0.019
34 | AGGCGTTG | -0.11
35 | CACTGCCC | -0.0546
36 | CTGCGGTA | 0.254
37 | GCTAGTCC | 0.0729
38 | GGGGTGAC | 0.0132
39 | AAGGATCT | -0.117
40 | CCCTCCGG | 0.122
41 | GTGGTCAA | -0.291
42 | GTTCGATA | -0.036
43 | CTTTTTGA | -0.162
44 | CATGAACA | -0.0519
45 | ATACACCG | 0.402
46 | CATCTCCG | 0.276
47 | CGGTGTAG | 0.323
48 | CTCCGACC | 0.375
49 | GATGGGTA | -0.205
50 | CAAAACAG | -0.0698
51 | CTAGCGTC | 0.0861
52 | GCCGCTAA | 0.296

Row | Sequence | PBM E-score
53 | GCCAAGGA | -0.0748
54 | CACGGTGC | 0.306
55 | ACACCGCT | 0.419
56 | AACCCTGG | -0.284
57 | ATTACCCC | 0.362
58 | CGACCTAA | 0.017
59 | GGGTCCCA | -0.0448
60 | TCGACCCA | -0.256
61 | CATTGAGC | -0.032
62 | CGCAGTTC | 0.00085
63 | ATACTCCA | -0.199
64 | AATATTAA | 0.0579
65 | GAATGAAA | 0.0556
66 | AAGACCGG | 0.418
67 | AAACTCCT | 0.0448
68 | CAGCTCCG | 0.136
69 | AGCACCAG | -0.177
70 | CGGTCGGA | 0.313
71 | CCCGGCTA | 0.337
72 | ATAACGAG | -0.103
73 | GTCCCTGA | -0.284
74 | AATATCCA | -0.00669
75 | ACGTGGGA | -0.265
76 | CCGGGGTA | 0.268
77 | CATGACCA | -0.378
78 | AGCGGGGC | 0.356

Row | Sequence | PBM E-score
79 | CCCCGCTC | 0.371
80 | CAAGATGA | -0.286
81 | CTAAAGCC | 0.228
82 | GTCCTCAA | -0.137
83 | CCTAACCC | 0.0781
84 | CCCGCTAC | 0.216
85 | CCGCGCGG | 0.404
86 | ACAGCACT | -0.196
87 | TAATACTA | -0.0352
88 | ACCCCCCC | -0.295
89 | GGGCCATA | 0.0906
90 | CATCCCGG | 0.134
91 | TACGGGCA | 0.143
92 | GTCGCCGA | 0.19
93 | CGGTGCCC | 0.27
94 | AATAGAAT | -0.187
95 | CTGGACTA | -0.143
96 | CGCATTTC | -0.0467
97 | AGGGGGGA | -0.38
98 | CGGACCAC | 0.134
99 | GCCCGACC | 0.306
100 | GGACCGAC | 0.318
101 | AAGGCCCA | -0.17
102 | GCAGACTA | -0.158
103 | CGGGATTC | 0.219
104 | ATATATCA | 0.0402

Row | Sequence | PBM E-score
105 | AACGGAGC | 0.242
106 | GCCGGACA | 0.401
107 | AACGTCCG | 0.375
108 | ATCGGTCA | 0.208
109 | AAACCCGC | 0.414
110 | TGTAGCAA | -0.0607
111 | ACCGGCAT | 0.337
112 | GCCAGCGC | -0.00309
113 | AAGCCGCG | 0.287
114 | CTGACCGA | -0.0342
115 | ACACCTCC | 0.0978
116 | CGGTGCAC | 0.0634
117 | GACCATCA | 0.0409
118 | GGGCTTAA | 0.391
119 | AAAAAGCT | -0.205
120 | ATAGCCAC | -0.171
121 | ACCCGATC | 0.19
122 | ACTGTTAC | -0.163
123 | CGGCCGGC | 0.284
124 | CATCTAGG | -0.139
125 | CGACGGAA | 0.262
126 | AAGACCTC | -0.0749
127 | AACACCGT | 0.472
128 | AGAGTCCG | 0.378
129 | ACCTTACA | -0.0752
130 | ACCGCAGT | 0.206

Row | Sequence | PBM E-score
131 | GCGCCGTA | 0.253
132 | CGACCGAC | 0.271
133 | ATTACCGG | 0.371
134 | CGGGGACC | 0.051
135 | GGGTGTTA | 0.25
136 | CCATTTAA | -0.073
137 | CCGCCCCC | 0.335
138 | CTCTTGTC | -0.198
139 | GGCTTCTA | -0.04
140 | GGAGCCAA | 0.00764
141 | CGCAAGGA | -0.0543
142 | CAATGGCC | 0.0847
143 | CTTCCCCA | -0.184
144 | GGTGTAAC | 0.381
145 | TACCGCCA | 0.323
146 | AAATCCGA | 0.332
147 | ACTCCGCT | 0.392
148 | GAGCCTCC | -0.123
149 | AACCTCCT | -0.234
150 | GGAACAGA | -0.104
151 | CGTCTTAA | -0.0278
152 | CGGATATA | 0.443
153 | ACAGACGT | -0.141
154 | AGACCGAG | 0.177
155 | GCCGCTAC | 0.39
156 | AACGGACT | 0.38

Row | Sequence | PBM E-score
157 | AGCCCAAA | 0.106
158 | AAACCTTT | 0.0851
159 | AACTGTGA | -0.19
160 | GATGCCCA | -0.136
161 | CGCCGACC | 0.345
162 | AATCTGCA | -0.273
163 | GCTGCTAA | 0.122
164 | CCATCGCG | 0.195
165 | GAGTTTAC | 0.115
166 | CTAGCACC | 0.336
167 | GGACTTAA | 0.373
168 | CTTGTGGC | -0.163
169 | CGTTGGAC | -0.0247
170 | ACTCAAGG | -0.223
171 | AAGTCCGT | 0.454
172 | AGCTCCGA | 0.405
173 | CAAACGCC | 0.243
174 | AGACTTAC | -0.161
175 | AGAGTCCC | 0.0723
176 | AGCCGATC | 0.0924
177 | GGGAATAA | 0.373
178 | CCGCCCGC | 0.362
179 | CGGCTTTA | 0.439
